# Assay results reported in PubChem BioAssay (EPA / NIEHS).
# Results filed as inconclusive are left out. The source made the active and inactive calls. The calls were made as follows, unless noted: active = hit-call score of the fitted dose curve at least 0.9, where 1 is the maximum; inactive = score below 0.9.
# Legend:
# [1] = target: Myc proto-oncogene protein (Homo sapiens) (UniProt P01106); assay: ATG_Myc_CIS: Attagene CIS-FACTORIAL HepG2 Assay for human Myelocytomatosis (Myc) Proto-Oncogene Transcription Factor (AID 2282990); conditions: HepG2, Attagene cis-reporter transcription factor activity; actives raise or lower the signal
# Myc proto-oncogene protein (Homo sapiens), sequence (P01106 whole entry, looked up): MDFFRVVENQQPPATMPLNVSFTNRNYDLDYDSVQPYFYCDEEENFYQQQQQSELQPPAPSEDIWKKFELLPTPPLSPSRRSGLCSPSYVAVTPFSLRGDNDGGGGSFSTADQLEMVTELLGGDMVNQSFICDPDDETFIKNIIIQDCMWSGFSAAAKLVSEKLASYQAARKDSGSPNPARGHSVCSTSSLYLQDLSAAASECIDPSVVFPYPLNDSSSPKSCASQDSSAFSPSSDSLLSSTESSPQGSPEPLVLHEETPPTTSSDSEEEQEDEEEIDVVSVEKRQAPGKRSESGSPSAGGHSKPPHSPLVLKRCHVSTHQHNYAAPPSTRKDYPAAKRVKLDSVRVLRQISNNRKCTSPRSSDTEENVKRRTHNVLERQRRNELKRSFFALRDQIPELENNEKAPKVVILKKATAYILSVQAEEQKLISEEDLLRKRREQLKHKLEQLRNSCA
# How it was run: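 HepG2 cells transiently transfected with multiple cis-promoter-driven reporter transcription units, so endogenous TF activity is read. After 24 h compound exposure, reporter mRNA was quantified by RT-PCR, 6-FAM labelling, HpaI digestion and capillary electrophoresis; bidirectional fit versus DMSO.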
# [2] = ATG_NRF2_ARE_CIS: Attagene CIS-FACTORIAL HepG2 Assay for human Nuclear Factor Erythroid 2 Related Factor 2 (NFR2) response to Antioxidant Response Elements (ARE) (AID 2282992); conditions: HepG2 Attagene ARE/NRF2 reporter, transcription factor activity; actives raise or lower the signal;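 as to AC50: reporter mRNA level measured by RT-PCR and capillary electrophoresis fluorescence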
# How it was run: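 Readout: reporter mRNA quantified by RT-PCR plus FAM-labelled primer extension, HpaI digestion and capillary electrophoresis, 24 h after dosing transfected HepG2 cells. Gain or loss of signal is fitted bidirectionally against DMSO baseline.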
# [3] = ATG_Oct_MLP_CIS: Attagene CIS-FACTORIAL HepG2 Assay for human Octamer-Binding Transcription Factor (Oct) (AID 2282993); conditions: HepG2 Attagene cis-factorial Oct reporter, mRNA; actives raise or lower the signal
# How it was run: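 Transient MRTU transfection of HepG2 → 24 h compound treatment → RNA isolation, reverse transcription, PCR → 6-FAM primer extension, HpaI digest → capillary electrophoresis. Activity fitted both directions against DMSO.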
# [4] = target: human Peroxisome Proliferator-activated Receptor alpha (PPARa), PPARA (gene 5465) (UniProt Q07869); assay: ATG_PPARa_TRANS: Attagene TRANS-FACTORIAL HepG2 Assay for human Peroxisome Proliferator-activated Receptor alpha (PPARa) (AID 2283001; active = hit-call score of the fitted dose curve at least 0.9, where 1 is the maximum)
# human Peroxisome Proliferator-activated Receptor alpha (PPARa), PPARA (gene 5465), sequence (Q07869 whole entry, looked up): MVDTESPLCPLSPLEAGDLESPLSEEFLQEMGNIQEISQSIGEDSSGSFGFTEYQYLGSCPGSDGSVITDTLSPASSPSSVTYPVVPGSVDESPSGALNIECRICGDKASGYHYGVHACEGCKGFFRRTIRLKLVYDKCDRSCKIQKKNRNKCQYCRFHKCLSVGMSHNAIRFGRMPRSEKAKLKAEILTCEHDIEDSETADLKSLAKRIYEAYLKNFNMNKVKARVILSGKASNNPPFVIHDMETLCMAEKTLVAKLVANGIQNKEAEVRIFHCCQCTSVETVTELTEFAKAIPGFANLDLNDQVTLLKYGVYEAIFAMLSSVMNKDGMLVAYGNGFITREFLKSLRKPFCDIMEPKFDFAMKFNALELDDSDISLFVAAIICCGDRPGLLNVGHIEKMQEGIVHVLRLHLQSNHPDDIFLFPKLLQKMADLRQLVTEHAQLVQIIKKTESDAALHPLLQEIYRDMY
# How it was run: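 Cells (HepG2) are transfected with multiple reporter transcription units, exposed to chemical for 24 h, then total RNA is reverse-transcribed and amplified. Labelled products are quantified by capillary electrophoresis; induction is referenced to DMSO.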
# [5] = target: human Peroxisome Proliferator-activated Receptor delta (PPARd), PPARD (gene 5467) (UniProt Q03181); assay: ATG_PPARd_TRANS: Attagene TRANS-FACTORIAL HepG2 Assay for human Peroxisome Proliferator-activated Receptor delta (PPARd) (AID 2283002; active = hit-call score of the fitted dose curve at least 0.9, where 1 is the maximum)
# human Peroxisome Proliferator-activated Receptor delta (PPARd), PPARD (gene 5467), sequence (Q03181 whole entry, looked up, the tested form may be a part): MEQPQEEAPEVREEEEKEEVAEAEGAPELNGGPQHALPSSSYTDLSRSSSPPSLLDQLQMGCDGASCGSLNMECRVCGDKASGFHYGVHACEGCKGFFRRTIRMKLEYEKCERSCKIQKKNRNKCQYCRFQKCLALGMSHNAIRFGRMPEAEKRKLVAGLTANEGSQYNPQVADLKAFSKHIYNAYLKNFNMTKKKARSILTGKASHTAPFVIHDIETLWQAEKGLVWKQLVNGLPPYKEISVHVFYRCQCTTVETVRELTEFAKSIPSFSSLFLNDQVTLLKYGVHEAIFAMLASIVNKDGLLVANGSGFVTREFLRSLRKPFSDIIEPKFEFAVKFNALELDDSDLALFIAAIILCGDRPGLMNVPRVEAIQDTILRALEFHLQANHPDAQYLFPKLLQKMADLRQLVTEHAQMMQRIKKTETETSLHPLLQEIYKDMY
# How it was run: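 HepG2 cells transiently transfected with multiplexed GAL4-UAS reporter units and exogenous chimeric NR-Gal4 proteins; 24 h compound exposure. Reporter mRNA measured by RT-PCR, 6-FAM labelling, HpaI digestion and capillary electrophoresis; gain of signal versus DMSO.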
# [6] = target: Peroxisome proliferator-activated receptor gamma (Homo sapiens) (UniProt P37231); assay: ATG_PPARg_TRANS: Attagene TRANS-FACTORIAL HepG2 Assay for human Peroxisome Proliferator-activated Receptor-gamma (PPARg) (AID 2283007; active = hit-call score of the fitted dose curve at least 0.9, where 1 is the maximum)
# Peroxisome proliferator-activated receptor gamma (Homo sapiens), sequence (P37231 whole entry, looked up, the tested form may be a part): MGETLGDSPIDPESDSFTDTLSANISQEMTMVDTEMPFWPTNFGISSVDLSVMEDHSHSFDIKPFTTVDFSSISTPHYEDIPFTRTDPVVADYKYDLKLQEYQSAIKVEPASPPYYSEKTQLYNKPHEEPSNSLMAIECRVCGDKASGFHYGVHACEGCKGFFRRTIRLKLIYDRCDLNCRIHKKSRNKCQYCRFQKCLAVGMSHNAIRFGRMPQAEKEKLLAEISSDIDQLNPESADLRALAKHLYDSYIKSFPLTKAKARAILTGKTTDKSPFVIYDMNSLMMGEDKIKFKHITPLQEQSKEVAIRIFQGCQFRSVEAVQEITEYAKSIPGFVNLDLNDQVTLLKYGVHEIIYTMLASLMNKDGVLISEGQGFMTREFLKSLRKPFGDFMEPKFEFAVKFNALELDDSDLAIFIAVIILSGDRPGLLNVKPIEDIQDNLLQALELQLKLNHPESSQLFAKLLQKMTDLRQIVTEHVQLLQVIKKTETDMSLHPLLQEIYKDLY
# How it was run: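 Chimeric NR-Gal4 transactivation is measured in transiently transfected HepG2 cells by reporter mRNA induction at 24 h. Detection uses RT-PCR with fluorescent labelling and capillary electrophoresis; DMSO defines baseline.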
# [7] = target: Nuclear receptor subfamily 1 group I member 2 (Homo sapiens) (UniProt O75469); assay: ATG_PXR_TRANS: Attagene TRANS-FACTORIAL HepG2 Assay for human Pregnane X Receptor (PXR) (AID 2283008; active = hit-call score of the fitted dose curve at least 0.9, where 1 is the maximum)
# Nuclear receptor subfamily 1 group I member 2 (Homo sapiens), sequence (O75469 whole entry, looked up, the tested form may be a part): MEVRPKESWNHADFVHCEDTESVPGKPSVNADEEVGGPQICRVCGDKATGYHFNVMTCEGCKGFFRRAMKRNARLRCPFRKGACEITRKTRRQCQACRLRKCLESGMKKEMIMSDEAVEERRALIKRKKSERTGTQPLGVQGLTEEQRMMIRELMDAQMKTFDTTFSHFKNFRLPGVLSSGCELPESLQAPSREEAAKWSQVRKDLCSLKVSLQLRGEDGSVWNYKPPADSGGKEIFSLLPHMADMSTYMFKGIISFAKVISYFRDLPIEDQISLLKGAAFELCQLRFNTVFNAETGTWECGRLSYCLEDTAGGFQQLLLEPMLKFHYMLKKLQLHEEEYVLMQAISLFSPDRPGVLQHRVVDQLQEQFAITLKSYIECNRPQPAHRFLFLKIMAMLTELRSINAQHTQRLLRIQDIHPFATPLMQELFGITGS
# How it was run: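 Trans-factorial format: exogenous NR-Gal4 fusion activity, not endogenous factor, in transfected human HepG2 liver cells. After 24 h dosing, RNA isolated, reverse-transcribed, amplified and resolved by capillary electrophoresis; induction scored versus DMSO.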
# [8] = target: human Retinoic Acid Receptor gamma (RARg), RARG (gene 5916) (UniProt P13631); assay: ATG_RARg_TRANS: Attagene TRANS-FACTORIAL HepG2 Assay for human Retinoic Acid Receptor gamma (RARg) (AID 2283009; active = hit-call score of the fitted dose curve at least 0.9, where 1 is the maximum)
# human Retinoic Acid Receptor gamma (RARg), RARG (gene 5916), sequence (P13631 whole entry, looked up, the tested form may be a part): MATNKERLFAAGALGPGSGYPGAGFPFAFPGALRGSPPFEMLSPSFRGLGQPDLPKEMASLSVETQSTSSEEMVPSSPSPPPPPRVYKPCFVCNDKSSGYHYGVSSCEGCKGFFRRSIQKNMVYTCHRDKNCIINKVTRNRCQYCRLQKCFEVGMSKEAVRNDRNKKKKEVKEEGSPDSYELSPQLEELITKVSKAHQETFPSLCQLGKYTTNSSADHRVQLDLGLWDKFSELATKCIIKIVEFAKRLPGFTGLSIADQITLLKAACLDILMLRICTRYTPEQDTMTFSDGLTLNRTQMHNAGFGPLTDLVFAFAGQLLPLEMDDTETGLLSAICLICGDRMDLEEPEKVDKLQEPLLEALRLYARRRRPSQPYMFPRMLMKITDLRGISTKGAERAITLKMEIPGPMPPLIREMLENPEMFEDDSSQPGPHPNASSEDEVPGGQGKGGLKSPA
# How it was run: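 TRANS format measured activity of exogenous NR-GAL4 fusion (RARg) in transfected HepG2 liver cells after 24 h dosing. Induced reporter RNA was detected by RT-PCR/capillary electrophoresis fluorescence, analysed in the positive direction against DMSO.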
# [9] = target: human RAR-related Orphan Receptor beta (RORb), RORB (gene 6096) (UniProt Q92753); assay: ATG_RORb_TRANS: Attagene TRANS-FACTORIAL HepG2 Assay for human RAR-related Orphan Receptor beta (RORb) (AID 2283010; active = hit-call score of the fitted dose curve at least 0.9, where 1 is the maximum)
# human RAR-related Orphan Receptor beta (RORb), RORB (gene 6096), sequence (Q92753 whole entry, looked up, the tested form may be a part): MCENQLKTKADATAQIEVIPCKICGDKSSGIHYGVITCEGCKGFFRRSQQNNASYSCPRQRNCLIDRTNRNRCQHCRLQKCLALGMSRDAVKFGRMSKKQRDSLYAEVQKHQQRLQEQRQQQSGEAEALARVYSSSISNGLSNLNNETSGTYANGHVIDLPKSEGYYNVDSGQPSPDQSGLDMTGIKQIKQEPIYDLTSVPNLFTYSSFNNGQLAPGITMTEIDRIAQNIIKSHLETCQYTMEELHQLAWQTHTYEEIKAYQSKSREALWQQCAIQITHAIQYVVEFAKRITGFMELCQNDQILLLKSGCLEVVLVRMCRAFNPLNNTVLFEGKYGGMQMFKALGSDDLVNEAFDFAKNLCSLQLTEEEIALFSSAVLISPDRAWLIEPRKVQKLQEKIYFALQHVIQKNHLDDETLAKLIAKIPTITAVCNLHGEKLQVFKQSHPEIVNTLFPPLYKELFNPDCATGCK
# How it was run: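 Transfect HepG2 with multiple GAL4-UAS reporter transcription units; dose chemicals for 24 h; isolate RNA, reverse-transcribe and PCR-amplify reporter sequences; label, digest and resolve fragments by capillary electrophoresis; fit increases relative to DMSO.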
# [10] = target: Retinoic acid receptor alpha (Homo sapiens) (UniProt P10276); assay: ATG_RARa_TRANS: Attagene TRANS-FACTORIAL HepG2 Assay for human Retinoic Acid Receptor alpha (RARa) (AID 2283005; active = hit-call score of the fitted dose curve at least 0.9, where 1 is the maximum)
# Retinoic acid receptor alpha (Homo sapiens), sequence (P10276 whole entry, looked up, the tested form may be a part): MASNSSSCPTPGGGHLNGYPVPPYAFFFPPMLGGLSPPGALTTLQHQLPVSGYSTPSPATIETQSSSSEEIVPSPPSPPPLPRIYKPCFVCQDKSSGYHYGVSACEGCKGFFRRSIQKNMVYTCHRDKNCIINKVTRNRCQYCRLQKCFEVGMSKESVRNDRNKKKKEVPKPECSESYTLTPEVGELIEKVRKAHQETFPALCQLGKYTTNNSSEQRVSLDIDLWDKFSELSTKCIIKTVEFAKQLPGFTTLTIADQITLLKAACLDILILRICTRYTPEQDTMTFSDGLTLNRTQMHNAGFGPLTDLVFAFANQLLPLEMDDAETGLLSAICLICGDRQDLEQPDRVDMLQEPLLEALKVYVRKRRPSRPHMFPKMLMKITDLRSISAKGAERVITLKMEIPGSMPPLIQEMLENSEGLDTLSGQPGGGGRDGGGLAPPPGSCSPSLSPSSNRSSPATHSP
# How it was run: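 HepG2 cells transiently transfected with multiple reporter units expressing chimeric RARα-GAL4 fusion, with GAL4-UAS-driven reporters. After 24 h compound exposure, reporter mRNA induction quantified by RT-PCR and capillary electrophoresis with fluorescent labeling; gain-of-signal fitted relative to DMSO control.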
# [11] = target: human RAR-related Orphan Receptor gamma (RORg), RORC (gene 6097) (UniProt P51449); assay: ATG_RORg_TRANS: Attagene TRANS-FACTORIAL HepG2 Assay for human RAR-related Orphan Receptor gamma (RORg) (AID 2283011; active = hit-call score of the fitted dose curve at least 0.9, where 1 is the maximum)
# human RAR-related Orphan Receptor gamma (RORg), RORC (gene 6097), sequence (P51449 whole entry, looked up, the tested form may be a part): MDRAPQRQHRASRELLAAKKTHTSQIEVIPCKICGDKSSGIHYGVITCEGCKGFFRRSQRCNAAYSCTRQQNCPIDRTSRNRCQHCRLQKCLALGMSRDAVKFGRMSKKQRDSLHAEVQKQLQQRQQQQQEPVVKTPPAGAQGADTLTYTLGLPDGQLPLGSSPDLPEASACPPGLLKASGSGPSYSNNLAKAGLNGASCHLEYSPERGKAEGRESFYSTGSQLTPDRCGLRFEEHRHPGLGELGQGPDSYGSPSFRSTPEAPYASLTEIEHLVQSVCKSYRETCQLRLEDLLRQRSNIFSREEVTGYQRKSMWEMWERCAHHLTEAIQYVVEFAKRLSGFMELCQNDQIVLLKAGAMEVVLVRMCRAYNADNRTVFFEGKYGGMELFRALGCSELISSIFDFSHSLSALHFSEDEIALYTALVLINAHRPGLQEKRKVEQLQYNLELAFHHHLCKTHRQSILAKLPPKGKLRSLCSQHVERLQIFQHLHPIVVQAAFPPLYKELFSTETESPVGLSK
# How it was run: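 Reporter transcripts from a transfected RORg-GAL4 chimera in HepG2 cells were quantified 24 h after dosing by RT-PCR, 6-FAM labelling, HpaI digestion and capillary electrophoresis; increases over DMSO baseline were fitted.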
# [12] = target: Cellular tumor antigen p53 (Homo sapiens) (UniProt P04637); assay: ATG_p53_CIS: Attagene CIS-FACTORIAL HepG2 Assay for human p53 Transcription Factor (AID 2282994); conditions: HepG2 p53 cis-element reporter, Attagene mRNA; actives raise or lower the signal
# Cellular tumor antigen p53 (Homo sapiens), sequence (P04637 whole entry, looked up): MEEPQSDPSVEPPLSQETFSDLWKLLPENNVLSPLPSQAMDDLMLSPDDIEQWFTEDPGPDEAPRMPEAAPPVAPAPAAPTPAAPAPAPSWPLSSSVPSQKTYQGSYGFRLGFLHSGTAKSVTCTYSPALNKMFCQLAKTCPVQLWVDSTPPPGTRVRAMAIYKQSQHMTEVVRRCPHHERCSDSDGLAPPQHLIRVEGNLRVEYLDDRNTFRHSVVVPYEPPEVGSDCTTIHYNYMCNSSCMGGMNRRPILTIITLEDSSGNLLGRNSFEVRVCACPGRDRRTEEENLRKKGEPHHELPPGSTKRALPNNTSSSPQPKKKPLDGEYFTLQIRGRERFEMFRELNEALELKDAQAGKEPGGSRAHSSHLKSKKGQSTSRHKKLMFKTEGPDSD
# How it was run: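 Read-out: reporter mRNA by RT-PCR plus capillary electrophoresis with fluorescence detection. Human HepG2 liver cells carried transfected multi-reporter cis-element constructs, dosed 24 h. Gain or loss of signal fitted bidirectionally against DMSO control.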
# [13] = target: human Retinoic Acid Receptor beta (RARb), RARB (gene 5915) (UniProt P10826); assay: ATG_RARb_TRANS: Attagene TRANS-FACTORIAL HepG2 Assay for human Retinoic Acid Receptor beta (AID 2283004; active = hit-call score of the fitted dose curve at least 0.9, where 1 is the maximum)
# How it was run: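 Induction of reporter mRNA from a chimeric RARb-Gal4 construct was measured by RT-PCR, FAM labelling, HpaI digestion and capillary electrophoresis. Measurements followed 24 h compound treatment of transiently transfected human HepG2 liver cells, with DMSO as baseline.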
# [14] = BSK_3C_TissueFactor: BioMAP Diversity Plus: 3C Assay for Tissue Factor Biomarker Activity (AID 2282997); conditions: BioMAP 3C HUVEC, tissue factor biomarker readout; actives raise or lower the signal
# How it was run: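 Tissue factor on primary human umbilical vein endothelium was read by ELISA 24 h after dosing, gain or loss relative to DMSO. Cytotoxicity ran alongside via SRB (0.1%, TCA-fixed, 560 nm).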
# [15] = BSK_3C_uPAR: BioMAP Diversity Plus: 3C Assay for Urokinase-type plasminogen activator receptor (uPAR) Biomarker Activity (AID 2282998); conditions: BioMAP 3C HUVEC, uPAR biomarker ELISA; actives raise or lower the signal
# How it was run: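 ELISA readout of uPAR on human vascular endothelium (umbilical vein primary cells), taken 24 h after chemical dosing. Increases and decreases are both fitted relative to DMSO vehicle.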
# [16] = BSK_3C_VCAM1: BioMAP Diversity Plus: 3C Assay for Vascular cell adhesion molecule 1 (VCAM1) Biomarker Activity (AID 2282999); conditions: BioMAP 3C HUVEC, VCAM1 ELISA, cytokine-stimulated; actives raise or lower the signal
# How it was run: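 Vascular primary endothelium (human umbilical vein) was exposed to chemicals and assayed 24 h later. VCAM-1 levels came from ELISA, with DMSO serving as baseline for bidirectional fitting.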
# [17] = BSK_4H_Eotaxin3: BioMAP Diversity Plus: 4H Assay for Eotaxin 3 Biomarker Activity (AID 2283000); conditions: primary human endothelial cells (HUVEC); actives raise or lower the signal;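 also: CCL26 protein level quantified by ELISA in parallel with SRB cytotoxicity check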
# How it was run: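 Human umbilical vein endothelial cells (BSK_4H system) dosed with test chemical; Eotaxin-3 (CCL26) measured by ELISA 24 h after dosing. Bidirectional curve fitting relative to DMSO negative control as baseline.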
# [18] = read-out: Intercellular Adhesion Molecule 1 (ICAM1), ICAM1 (gene 3383); assay: BSK_3C_ICAM1: BioMAP Diversity Plus: 3C Assay for Intercellular Adhesion Molecule 1 (ICAM1) Biomarker Activity (AID 2283003); conditions: primary human endothelial cells (HUVEC); actives raise or lower the signal
# How it was run: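 Chemicals are dosed onto primary human umbilical vein endothelium (3C system). After 24 h, ICAM-1 is measured by ELISA, and responses are fitted bidirectionally relative to DMSO.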
# [19] = BSK_3C_Proliferation: Cell Proliferation Assessment in the BioMAP Diversity Plus: 3C Assay (AID 2283006); conditions: primary human endothelial cells (HUVEC)
# How it was run: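 Cells (human umbilical vein endothelial, sub-confluent) receive test chemical; after 48 h they are fixed in 10% trichloroacetic acid, stained with 0.1% SRB and read at 560 nm. Activity is referenced to DMSO, fitting increases and decreases.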
smiles,measurement,setting,value
Nc1ccc(NCCO)c([N+](=O)[O-])c1,outcome,[1],inactive
same,AC50,[2],24.1 µM (active)
same,outcome,[3],inactive
same,outcome,[4],inactive
same,outcome,[5],inactive
same,outcome,[6],inactive
same,outcome,[7],inactive
same,outcome,[8],inactive
same,outcome,[9],inactive
CC(O)C1CCCCC1 (stereo unspecified),outcome,[1],inactive
same,outcome,[2],inactive
same,outcome,[3],inactive
same,outcome,[4],inactive
same,outcome,[10],inactive
same,outcome,[6],inactive
same,outcome,[8],inactive
C=C(C)C(=O)OCCOC1CC2CC1C1C=CCC21 (stereo unspecified),outcome,[1],inactive
same,AC50,[2],177 µM (active)
same,outcome,[3],inactive
same,outcome,[4],inactive
same,outcome,[5],inactive
same,outcome,[6],inactive
same,outcome,[7],inactive
same,outcome,[11],inactive
CCCCC(CC)(CO)CO,outcome,[1],inactive
same,outcome,[2],inactive
same,outcome,[3],inactive
same,outcome,[12],inactive
same,outcome,[6],inactive
same,outcome,[7],inactive
CCCC[P+](CCCC)(CCCC)CCCC,outcome,[1],inactive
same,outcome,[2],inactive
same,outcome,[3],inactive
same,outcome,[12],inactive
same,outcome,[10],inactive
same,outcome,[7],inactive
same,outcome,[11],inactive
C=CCN(CC=C)CC=C,outcome,[1],inactive
same,outcome,[2],inactive
same,outcome,[3],inactive
same,outcome,[13],inactive
same,outcome,[7],inactive
same,outcome,[9],inactive
same,outcome,[11],inactive
CCCCCCCCN1CCCC1=O,outcome,[1],inactive
same,AC50,[2],66.8 µM (active)
same,outcome,[3],inactive
same,AC50,[12],72.6 µM (active)
same,outcome,[6],inactive
same,AC50,[7],7.53 µM (active)
same,outcome,[8],inactive
COC(=O)C=C(C)CCC=C(C)C,outcome,[1],inactive
same,AC50,[2],36.1 µM (active)
same,outcome,[12],inactive
same,outcome,[4],inactive
same,outcome,[5],inactive
same,AC50,[6],44.5 µM (active)
same,AC50,[7],4.9 µM (active)
Nc1ccc2c(O)cc(S(=O)(=O)O)cc2c1,outcome,[1],inactive
same,outcome,[2],inactive
same,outcome,[3],inactive
same,outcome,[12],inactive
same,outcome,[6],inactive
same,outcome,[7],inactive
same,outcome,[8],inactive
same,outcome,[9],inactive
same,outcome,[11],inactive
O=C(Nc1ccc2c(O)c(N=Nc3ccc(N=Nc4ccc(S(=O)(=O)O)cc4)cc3)c(S(=O)(=O)O)cc2c1)c1ccccc1,outcome,[1],inactive
same,outcome,[2],inactive
same,outcome,[12],inactive
same,outcome,[14],inactive
same,outcome,[15],inactive
same,outcome,[16],inactive
same,outcome,[17],inactive
same,outcome,[18],inactive
same,outcome,[19],inactive
same,outcome,[6],inactive
same,outcome,[7],inactive
CCCCCC(C)=O,outcome,[1],inactive
same,outcome,[2],inactive
same,outcome,[3],inactive
same,outcome,[12],inactive
same,outcome,[6],inactive
same,outcome,[7],inactive
same,outcome,[11],inactive
Cc1cc(C)nc(NS(=O)(=O)c2ccc(N)cc2)n1,outcome,[1],inactive
same,outcome,[2],inactive
same,outcome,[3],inactive
same,outcome,[4],inactive
same,outcome,[5],inactive
same,outcome,[6],inactive
same,outcome,[7],inactive
same,outcome,[9],inactive
C=C1C[C@]23C[C@@]1(O)CC[C@H]2[C@@]12C=C[C@H](O)[C@@](C)(C(=O)O1)[C@H]2[C@@H]3C(=O)O,outcome,[1],inactive
same,outcome,[2],inactive
same,outcome,[3],inactive
same,outcome,[5],inactive
same,outcome,[6],inactive
same,outcome,[11],inactive
NC1CCCCC1N (stereo unspecified),outcome,[1],inactive
same,outcome,[2],inactive
same,outcome,[12],inactive
same,outcome,[5],inactive
same,outcome,[10],inactive
same,outcome,[7],inactive
COc1cc(Cl)c(OC)cc1N,outcome,[1],inactive
same,outcome,[2],inactive
same,outcome,[3],inactive
same,outcome,[14],inactive
same,outcome,[15],inactive
same,outcome,[16],inactive
same,outcome,[17],inactive
same,outcome,[4],inactive
same,outcome,[5],inactive
same,outcome,[18],inactive
same,outcome,[13],inactive
same,outcome,[10],inactive
same,outcome,[19],inactive
same,outcome,[6],inactive
same,outcome,[7],inactive
same,outcome,[8],inactive
CCCCCCOCCOCCO,outcome,[1],inactive
same,outcome,[2],inactive
same,outcome,[3],inactive
same,outcome,[5],inactive
same,outcome,[6],inactive
same,outcome,[7],inactive
same,outcome,[8],inactive
CCCC(=O)OCCc1ccccc1,outcome,[1],inactive
same,outcome,[2],inactive
same,outcome,[3],inactive
same,outcome,[7],inactive
same,outcome,[9],inactive
same,outcome,[11],inactive
CCCCCCC(=O)c1ccccc1,outcome,[1],inactive
same,AC50,[2],121 µM (active)
same,outcome,[3],inactive
same,outcome,[4],inactive
same,outcome,[5],inactive
same,AC50,[6],42.8 µM (active)
same,AC50,[7],59.2 µM (active)
